From PubChem BioAssay
HP1b chromo inh: inhibitors of HP1-beta chromodomain binding to methylated histone tails; P83916; AlphaScreen HP1-beta / biotin-H3K9me3 peptide binding; Potency, µM (highest dose often 114 µM), for inactives: at the top dose activity change, negative = inhibition, hits mostly inhibitors; actives 0.56% (n = 390,000); note: nearly all actives have a fitted effect of over 70% in size
Target sequence (P83916 whole entry, looked up): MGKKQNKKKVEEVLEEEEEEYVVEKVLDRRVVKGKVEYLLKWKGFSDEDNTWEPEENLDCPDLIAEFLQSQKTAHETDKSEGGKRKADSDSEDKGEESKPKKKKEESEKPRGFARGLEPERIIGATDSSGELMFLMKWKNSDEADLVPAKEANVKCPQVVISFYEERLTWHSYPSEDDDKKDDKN
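AlphaScreen: HP1-beta (50 nM) preformed 30 min with biotin-H3(1-18)K9me3 peptide (50 nM) in PBS pH 7.4, 0.01% Tween-20. Compound added for 30 min at RT, then streptavidin donor/nickel chelate acceptor beads (10 ug/mL) for 30 min.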
GLS inhibitor: glutaminase GLS (human) inhibition. O94925. AID 624170. actives 0.21% (n = 410,000). Potency, µM (top dose mostly 45.5 µM), for the others: at the top dose activity change, negative = inhibition, usual class: inhibitors. GLS enzymatic activity, qHTS titration; note: % is set by controls: 0 for no effect and ±100 for the full control effect
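Assay buffer: 45 mM KH2PO4 pH 8.2, 0.02% Tween-20. hKGA acts on L-glutamine (1 mM solution added); product glutamate is reported by an oxidase/peroxidase Amplex Red coupling, with fluorescence taken at baseline and 30 min.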
G9a block: G9a (human) methyltransferase inhibition; Q96KQ7; G9a H3K9 monomethylation, AlphaScreen, 2 h; Potency, µM (series often up to 102 µM), for inactives: top-dose activity, negative = inhibition, most hits filed as inhibitors; actives 8.8% (n = 350,000); AID 504332; note: % is set by controls: 0 for no effect and ±100 for the full control effect; nearly all actives have a fitted effect of over 75% in size
Target sequence (Q96KQ7 913-1193 limits assumed): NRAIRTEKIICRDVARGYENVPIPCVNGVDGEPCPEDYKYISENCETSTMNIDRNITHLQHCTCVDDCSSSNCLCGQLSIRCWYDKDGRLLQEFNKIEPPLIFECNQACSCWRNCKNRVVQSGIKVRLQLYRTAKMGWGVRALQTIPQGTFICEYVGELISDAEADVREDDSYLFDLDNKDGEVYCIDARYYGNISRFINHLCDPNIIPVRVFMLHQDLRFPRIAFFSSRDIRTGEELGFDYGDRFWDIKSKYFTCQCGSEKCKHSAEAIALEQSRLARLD
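AlphaScreen detection with an anti-monomethyl H3K9 antibody quantified product after a 2 h room-temperature reaction containing 500 nM biotinylated H3K9 peptide, 20 µM SAM and 20 nM enzyme, which had been preincubated 15 min with compound.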
JMJD2A Tudor: blocks the human JMJD2A Tudor domain. O75164. AlphaScreen JMJD2A-Tudor / H3K4me3 peptide binding. Potency, µM (highest dose often 114 µM), inactives show at the top dose activity change, negative = inhibition, hits mostly inhibitors. actives 4.4% (n = 390,000); note: % is set by controls: 0 for no effect and ±100 for the full control effect; nearly all actives have a fitted effect of over 50% in size
BAZ2B block: inhibitors of human BAZ2B bromodomain; actives 4.4% (n = 360,000); AlphaScreen BAZ2B-H3K14Ac peptide displacement; Q9UIF8; Potency, µM (series often up to 114 µM), for the others: top-dose activity change, negative = inhibition, actives largely listed as inhibitors; AID 504333; note: % is set by controls: 0 for no effect and ±100 for the full control effect; nearly all actives have a fitted effect of over 60% in size
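BAZ2B 50 nM plus b-H3(5-23)K14Ac 50 nM, PBS pH 7.4/0.01% Tween-20, 30 min RT; compound added (max 110 uM), 30 min RT; streptavidin donor/Ni-chelate acceptor beads 10 ug/mL final, 20 min dark; AlphaScreen read.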
An asterisk follows results filed as active; ? = inconclusive; / = not tested or not shown; [ ] = remark or other dose. Shown are actives, neighbours in structure and some others; about 10% of the full set was active somewhere. Calls come from the whole dose curve; as a rule, active = well fitted curve in the direction sought with a large enough effect; inconclusive = small, poorly fitted or top-dose-only effect, or another doubt; inactive = no such curve, though single readings can be large; an effect the other way counts as inactive or inconclusive. Potency is the fitted concentration of half-maximal effect.

SMILES	HP1b chromo inh	GLS inhibitor	G9a block	JMJD2A Tudor	BAZ2B block
COc1ccc(N2CCN(C(c3ccccc3)c3nnnn3Cc3ccccc3)CC2)cc1 (centres undefined)	-7%	/	/	?	/
C/C(=N\NC1=N[C@H]2CS(=O)(=O)C[C@H]2S1)c1ccccc1	12%	25%	50µM*	?	?
N#CC1=C(N)OC2=C(CC/C2=C\c2ccc(F)cc2)C1c1ccc(F)cc1 (centres undefined)	/	/	?	/	-37%
Cc1ccc(NC(=O)CSC(C)C(=O)OC(C)C(=O)NC2CCCCC2C)cc1 (centres undefined)	24%	-2%	1%[59 µM]	-15%	10%
CC(C)c1ccc(OCC(=O)NNC(=S)NC(=O)C2CC2)cc1	3%	40%	-6%[12.7 µM]	-25%	-1%
Cc1ccc2nc3sc(C(=O)Nc4ccc(F)cc4)cc3cc2c1	16%[57 µM]	4%	-50%[12.7 µM]	40µM*	?
CC(=O)c1cccc(NC(=S)NNC(=O)c2ccc(C)c([N+](=O)[O-])c2)c1	-14%	19%	20µM*	?	-6%
Clc1ccc(OCCOCCNCc2ccccc2)cc1Cl	-14%	-1%	/	25µM*	?
CCOC(=O)C1CCCN(C2CC(=O)N(c3cccc(C)c3)C2=O)C1 (centres undefined)	40%	-11%	28µM*	?	?
CCCCc1c(-c2ccccc2OC)ncn1CCc1cccc(Cl)c1	/	4%	/	/	/
COc1ccccc1Nc1ncccc1[N+](=O)[O-]	?	-1%	8.9µM*	45µM*	32µM*
Cc1cccc(-c2nc(CS(=O)CC(=O)N3CCc4ccccc4C3)c(C)o2)c1 (centres undefined)	23%	5%	32µM*	-15%	2%
O=C(COC(=O)c1ccc(Br)o1)Nc1nc2ccccc2s1	?	23%	-36%[59 µM]	-27%	-6%
COc1cccc(C(=O)NC(=S)Nc2ccc3oc(=O)ccc3c2)c1	17%	-6%	40µM*	-26%	3%
COC(=O)c1[nH]c2cccc(OC)c2c1NC(=O)CCN1CCN(c2cccc(Cl)c2)CC1	/	/	50µM*	/	-39%
CCOC(=O)c1c(NC(C)=O)sc(/C(C)=N/Nc2ccc(C(=O)O)cc2)c1C	-8%	36%	32µM*	-33%	?
COc1cccc(/C=C2\SC(=S)N(N3C(=O)CCCC3=O)C2=O)c1	?	-7%	22µM*	-85%	25µM*
Cc1cc(S(=O)(=O)ON2C(=O)c3ccccc3C2=O)ccc1F	?	26%	7.1µM*	79µM*	-26%
Cc1nn(Cc2ccc(Cl)cc2)c(C)c1NC(=O)c1cc(-c2ccco2)on1	23%	-2%	?	-24%	-7%
Nc1ncnc2c1ncn2[C@@H]1O[C@H](C(=O)NCc2ccc(OC(F)(F)F)cc2)[C@@H](O)[C@H]1O	/	9%	/	/	/
CC(=O)c1cccc(NC(=O)[C@H]2O[C@@H]3OC(C)(C)O[C@@H]3[C@H]3OC(C)(C)O[C@H]32)c1	20%	-5%	-27%[59 µM]	-4%	4%
CN(CC(=O)Nc1ccccc1C(F)(F)F)C(=O)c1ccc2c(=O)n3c(nc2c1)CCC3	31%	1%	-4%[2.33 µM]	7%	16%
CSc1cccc(NC(=S)N(CCCN2CCCC2)Cc2cccn2Cc2ccc(Cl)cc2)c1	-14%	-16%	35µM*	20µM*	25µM*
CCCCN1C(=O)/C(=C/C=C2\Oc3ccccc3N2CC)SC1=S	13%	6%	17%[0.501 µM]	-9%	?
CSc1nnc(Cc2cc(=O)[nH]c(=O)[nH]2)n1-c1cc(C)ccc1C	23%	?	?	-17%	-4%
SMILES	HP1b chromo inh	GLS inhibitor	G9a block	JMJD2A Tudor	BAZ2B block
COCCn1c(SCC(=O)Nc2sc(C)c(C)c2C#N)nnc1C(C)C	17%	25%	17%[12.7 µM]	-17%	13%
Cc1ccc(-c2csc(N3CCN(c4ccc5nc(-c6ccncc6)n(CCN6CCCCC6)c5c4)CC3)n2)cc1	?	13%	35µM*	45µM*	?
COc1ccc2[nH]c3c(=O)n(Cc4ccc(C(=O)N5CCC(C(N)=O)CC5)cc4)c(=S)[nH]c3c2c1	?	22µM*	3.2µM*	4µM*	?
C/C(=N\NC(=O)CNC(=O)c1cccc(F)c1)c1ccc2ccccc2c1	-1%	2%	-7%	-15%	-14%
O=C(CSc1nnnn1-c1ccccc1)N1CCc2ccccc21	17%	2%	13µM*	-22%	11%
CC1CCCCN1C(=O)CSc1nnc(-c2ccco2)n1C (centres undefined)	19%	5%	-2%	1%	-3%
CN(C(=O)COC(=O)COc1ccc(N(C)S(=O)(=O)c2ccc(Cl)cc2)cc1)c1ccccc1	58%	-3%	/	-17%	/
COc1ccc(C(=O)COC(=O)C2CC3CCCC(C2)C3=O)cc1Br (centres undefined)	38%	-15%	12%[0.501 µM]	-5%	-4%
COc1cccc(OCC(O)CN2CCN(C)CC2)c1 (centres undefined)	?	-5%	25µM*	1µM*	50µM*
NC(=O)C1CCN(C(=O)CCCCCn2c(=O)[nH]c3ccsc3c2=O)CC1	4%	-10%	-9%[59 µM]	-11%	2%
COc1ccccc1NS(=O)(=O)c1cccc(C(=O)N/N=C/c2ccc(NC(C)=O)cc2)c1	15%	7%	11%[12.7 µM]	-12%	-18%
COc1cc(C#Cc2c(-c3cncn3C)n(C)c3ccc(-c4cc(OC)c(OC)c(OC)c4)cc23)cc(OC)c1	1%	2%	/	?	/
Cc1ccc(C(=O)N/C(=C\c2ccc(-c3cccc([N+](=O)[O-])c3)o2)C(=O)NCCCN(C)C)cc1	3%	1%	50µM*	-25%	-38%
NCCSSCCN	13µM*	0%	22µM*	-6%	-12%
CCc1c(C#N)c(=O)[nH]c(=O)n1-c1ccccc1	24%	5%	/	-6%	/
N#CC(c1ccccc1)c1ccc2c(C(F)(F)F)cc(C(F)(F)F)nc2n1 (centres undefined)	14µM*	-7%	10µM*	45µM*	10µM*
CCCc1cc(=O)[nH]c(SCC(=O)c2ccc(S(=O)(=O)N3CCCC3)cc2)n1	-6%	18%	50µM*	-19%	6%
COc1ccccc1CCNC(=O)c1nccnc1C(=O)O	14%	-4%	35µM*	-3%	-25%
Cc1ccc(NC(=O)CNC(=O)OCc2ccccc2)cc1C	-3%	-1%	9%	56µM*	-4%
O=C(NNc1ccc(-c2csnn2)cc1)c1cc(Cl)cc(Cl)c1	34%	?	/	-20%	-2%
Cn1nc(C(=O)N2CCN(c3ccc(F)cc3)CC2)c2c1-c1ccccc1SC2	14%	-8%	-60%[59 µM]	?	-35%
CCN1CCN(C(=O)/C(C#N)=C/c2ccc(OC(F)F)cc2)CC1	22%	-7%	?	-3%	-16%
Oc1c(C2=NCCNC(C(F)(F)F)=C2)ccc2ccccc12	?	0%	-108%[59 µM]	50µM*	25µM*
COc1ccc2c(c1)C(C)CC(C)(C)N2C(=O)Nc1ccccc1 (centres undefined)	6%	?	22µM*	0%[57.1 µM]	?
